Bioassay records (PubChem BioAssay)
Methyltransferases = Primary Screen for Target Class Profiling of Small Molecule Inhibitors of Methyltransferases; purified enzyme, MTase-Glo SAH luminescence; stronger effect = lower value; calls only at 40 µM; 25,000 compounds, 3.9% hits; call rule not given here
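Each enzyme was assayed with SAM and its substrate. SAH formation detected by MTase-Glo luminescence; single-point 40 uM screen[…].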
MTase-Glo ctr = detection enzyme interference, methyltransferase counter-screen | shares compounds with Methyltransferases | MTase-Glo coupled enzymes, SAH conversion luminescence, no MTase | Potency, µM (doses to about 57.3 µM), for inactives: at the highest dose activity change, negative = inhibition, usual class: inhibitors | 180 compounds, 6% hits | AID 1745851; active = well fitted inhibition curve with a large enough effect; also: potency is read from the fitted curve at half-maximal effect
* marks the source's active call; other numbers are inactive results; i = inactive; + = active, no number. This excerpt belongs to a sample that is enriched for hits. % is scaled to controls: 0 for no effect and ±100 for the full control effect.

SMILES | Methyltransferases | others
Cc1c(Cl)cccc1N1C(=O)c2cc3sccc3n2CC1(C)C(=O)NC1CCCCCC1 (stereo not given) | i
COc1ccc(OC)c2c1cc1n2CC(C)(C(=O)NC2CCCCC2C)N(Cc2ccccn2)C1=O (stereo not given) | i
Cc1ccc(NS(=O)(=O)c2cc3c(cc2C)n(C)c(=O)n3C)c(C)c1 | i
Cc1c(-c2ccc3c(c2)OCO3)oc2ccc(C(O)C(C)O)cc12 (stereo not given) | i
Cc1ccc(NC(=O)N2CCN(c3nnnn3-c3ccccc3)CC2)cc1 | i
CCC(C(=O)NCc1cccc(F)c1)n1ccc2cc(S(=O)(=O)N3CCCCC3)ccc21 (stereo not given) | i
CCCCN1C(=O)c2cc(C(=O)Nc3cccc(CC)c3)nn2CC1(C)C(=O)NC1CCCC1 (stereo not given) | i
CC1CCC/C=C/C(=O)c2c(O)cc(O)cc2CC(=O)O1 (stereo not given) | i
Cc1cnc(CC2CCCN(Cc3ccc(F)cc3F)C2)n1Cc1ccccc1 (stereo not given) | i
CCNc1nccc(N2CCC(CC(=O)NCC(C)C)CC2)n1 | + | MTase-Glo ctr=-0.3%
